PubChem BioAssay AID1159580 (chemical genetic matrix, 2015)
The campaign covered roughly 5,500 compounds. About 2,000 (36%) were called active. Another 18% or so got no clear call; they are omitted. Rule as the data show it: active = normalized growth mostly below about 0.91 (no sharp cut-off); inconclusive = no clear call, values can overlap the other calls; inactive = mostly above about 0.92. Some of the results follow.

Assay: chemical genetic growth profiling, strain panel (AID 1159580);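 also: tested at 20 µM; growth read once vehicle control cultures reached saturation at 30 °C; 1 = growth at the plate median or of vehicle wells; lower values mean less growth of the strain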
Conditions: S. cerevisiae deletion strains, growth OD

Measured: normalized growth

CO[C@H]1[C@H](O)[C@H](O[C@H]2CC[C@]3(C)C4CC[C@]5(C)C(C6=CC(=O)OC6)CC[C@]5(O)C4CC[C@@H]3C2)O[C@@H](C)[C@@H]1O (some centres undefined)
inactive: locus YAL013W, strain DEP1, active compounds read low 1.01 | locus YAL021C, strain ccr4, active compounds read low 1 | locus YAL026C, strain drs2, active compounds read low 1.01 | locus YAL030W, strain snc1, active compounds read low 1 | locus YBL061C, strain skt5, active compounds read low 0.993 | locus YBR009C, strain hhf1, active compounds read low 1.01 | locus YBR021W, strain FUR4, active compounds read low 1.02 | locus YBR023C, strain chs3, active compounds read low 0.999 | locus YBR171W, strain sec66, active compounds read low 0.984 | locus YBR229C, strain ROT2, active compounds read low 1.01 | locus YBR231C, strain swc5, active compounds read low 1.03 | locus YBR279W, strain paf1, active compounds read low 1.01 | locus YCL011C, strain gbp2, active compounds read low 0.992 | locus YCL016C, strain dcc1, active compounds read low 1 | locus YCL029C, strain bik1, active compounds read low 1.01 | locus YCL061C, strain MRC1, active compounds read low 0.996 | locus YCL069W, strain vba3, active compounds read low 1 | locus YCR088W, strain abp1, active compounds read low 1 | locus YDL005C, strain med2, active compounds read low 0.994 | locus YDL035C, strain GPR1, active compounds read low 1.02 | locus YDL040C, strain nat1, active compounds read low 1.02 | locus YDL074C, strain BRE1, active compounds read low 1.02 | locus YDL101C, strain DUN1, active compounds read low 1.02 | locus YDL134C, strain PPH21, active compounds read low 1 | locus YDL185W, strain tfp1, active compounds read low 1 | locus YDL192W, strain arf1, active compounds read low 1.01 | locus YDR001C, strain nth1, active compounds read low 0.994 | locus YDR069C, strain doa4, active compounds read low 0.997 | locus YDR101C, strain arx1, active compounds read low 0.993 | locus YDR137W, strain rgp1, active compounds read low 1 | locus YDR150W, strain NUM1, active compounds read low 1.01 | locus YDR159W, strain sac3, active compounds read low 0.997 | locus YDR162C, strain NBP2, active compounds read low 1.02 | locus YDR195W, strain ref2 0.989 | locus YDR297W, strain sur2, active compounds read low 1.01 | locus YDR318W, strain mcm21, active compounds read low 1.01 | locus YDR334W, strain swr1, active compounds read low 1.03 | locus YDR335W, strain msn5, active compounds read low 1.01 | locus YDR388W, active compounds read low 1.01 | locus YDR392W, strain spt3, active compounds read low 0.991 | locus YDR502C, strain sam2, active compounds read low 1 | locus YEL003W, strain gim4, active compounds read low 1.02 | locus YEL037C, strain rad23, active compounds read low 1.01 | locus YEL061C, strain CIN8 (second series), active compounds read low 0.987 | locus YEL061C, strain CIN8, active compounds read low 1.01 | locus YER015W, strain faa2, active compounds read low 1 | locus YER016W, strain bim1, active compounds read low 1 | locus YER110C, active compounds read low 1.02 | locus YER111C, strain swi4, active compounds read low 1.01 | locus YER155C, strain BEM2 (second series), active compounds read low 1.03 | locus YER155C, strain BEM2, active compounds read low 1.02 | locus YER167W, strain BCK2, active compounds read low 1.02 | locus YFR010W, strain ubp6, active compounds read low 1.01 | locus YGL078C, strain dbp3, active compounds read low 1 | locus YGL086W, strain mad1, active compounds read low 1.01 | locus YGL167C, strain pmr1, active compounds read low 1 | locus YGL173C, strain kem1, active compounds read low 0.996 | locus YGL227W, strain vid30, active compounds read low 0.997 | locus YGL240W, strain doc1, active compounds read low 1.02 | locus YGL248W, strain PDE1, active compounds read low 1.01 | locus YGL253W, strain hxk2, active compounds read low 0.996 | locus YGR078C, strain PAC10, active compounds read low 1.01 | locus YGR135W, strain pre9, active compounds read low 1.02 | locus YGR229C, strain SMI1, active compounds read low 1.03 | locus YGR252W, strain gcn5, active compounds read low 0.964 | locus YHR013C, strain ard1, active compounds read low 0.98 | locus YHR027C, strain rpn1, active compounds read low 0.979 | locus YHR030C, strain SLT2, active compounds read low 1.01 | locus YHR079C, strain IRE1 (second series), active compounds read low 1.01 | locus YHR094C, strain hxt1, active compounds read low 1.01 | locus YHR129C, strain ARP1, active compounds read low 1.01 | locus YHR142W, strain chs7, active compounds read low 1.02 | locus YHR200W, strain rpn10, active compounds read low 1.01 | locus YIL066C, strain RNR3, active compounds read low 1.01 | locus YIL073C, strain SPO22, active compounds read low 1.02 | locus YIL125W, strain kgd1, active compounds read low 0.997 | locus YIR030C, strain dcg1, active compounds read low 0.998 | locus YJL092W, strain hpr5, active compounds read low 1 | locus YJL095W, strain BCK1 (second series), active compounds read low 0.981 | locus YJL095W, strain BCK1, active compounds read low 1.04 | locus YJL115W, strain asf1, active compounds read low 0.999 | locus YJL129C, strain trk1, active compounds read low 0.974 | locus YJL134W, strain LCB3, active compounds read low 1.01 | locus YJL154C, strain vps35, active compounds read low 1.01 | locus YJL164C, strain tpk1, active compounds read low 0.998 | locus YJL166W, strain qcr8, active compounds read low 1 | locus YJL168C, strain set2, active compounds read low 1.01 | locus YJL187C, strain SWE1 (second series), active compounds read low 1.02 | locus YJL187C, strain SWE1, active compounds read low 0.998
